# A number with no mark means an inactive call. Inconclusive results are not listed. A call without a number means that no potency is given here. Active and inactive are the calls of the source. Unless noted, the call rests on the fitted dose curve; in most records, active means well fitted curve in the direction sought with a large enough effect; inconclusive means small, poorly fitted or top-dose-only effect, or another doubt; inactive means no such curve, though single readings can be large; an effect the other way counts as inactive or inconclusive.
# How the values were obtained:
# [1] = Cellular Toxicity (caspase-3) SHSY5Y (AID 657); details: SH-SY5Y caspase-3 activation; series mostly up to 91.7 µM
# In short: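 SH-SY5Y human neuroblastoma cells (1500/well) were treated with compounds for 16 h at 37 °C, then Caspase-Glo 3/7 luminescence was read after 1 h at room temperature. Data normalized to DMSO and 10 uM staurosporine; AC50 from Hill fits.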
# [2] = Cellular Toxicity (caspase-3) BJ (AID 658); details: BJ fibroblasts, luminescence; Potency: caspase-3 activation; series mostly up to 91.7 µM
# In short: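 Caspase-Glo 3/7 luminescence, read 1 hr after reagent at room temperature, in normal BJ fibroblasts exposed 16 hours at 37 °C. AC50 values from Hill-equation concentration-response, scaled between DMSO basal and 10 uM staurosporine as 100%.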
# [3] = Cellular Toxicity (caspase-3) MRC-5 (AID 659); details: MRC-5 cells, luminescence; Potency: caspase-3 activation; series mostly up to 91.7 µM
# In short: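 Luminescent Caspase-Glo 3/7 read-out (1 h, room temperature) after a 16 h, 37 °C compound exposure of MRC-5 lung fibroblasts at 1500 cells/well. Concentration-response AC50 from Hill equation; 0% DMSO, 100% 10 uM staurosporine.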
# [4] = Cellular Toxicity (caspase-3) Mesangial (AID 660); details: mesangial cells; Potency: caspase-3 activation; series mostly up to 91.7 µM;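 further: combined caspase 3 and 7 activity read by Caspase-Glo luminescence; cells exposed to compound for 16 h before the caspase read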
# In short: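 AC50 values come from Hill-equation fits of caspase 3/7 activation, measured as Caspase-Glo luminescence in human glomerular mesangial cells exposed to compound for 16 h at 37 °C; 100% set by 100 uM tamoxifen.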
# [5] = Cellular Toxicity (caspase-3) SK-N-SH (AID 661); details: SK-N-SH caspase-3 activation, qHTS; series mostly up to 91.7 µM
# In short: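 Apoptosis readout in SK-N-SH neuroblastoma: Caspase-Glo 3/7 luminescence following 16 hr treatment in complete culture medium. Normalization used DMSO and 10 uM staurosporine controls.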
# [6] = Cellular Toxicity (caspase-3) H-4-II-E (AID 663); details: H-4-II-E rat hepatoma, scaled: DMSO 0%, 100 µM tamoxifen 100%; at 92.2 µM (top of the series);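 further: cells exposed to compound for 16 hr before readout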
# In short: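 Caspase 3/7 activation measured by luminescent aminoluciferin substrate cleavage after 16 hr compound treatment of H-4-II-E cells in complete medium. Increase normalized between DMSO (basal) and 100 uM tamoxifen (100%); Hill-equation AC50 from concentration-response.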
# [7] = Cellular Toxicity (caspase-3) Hek293 (AID 664); details: HEK293 caspase-3 activation, DMSO = 0%, 100 µM tamoxifen = 100%; at 92.2 µM (top of the series);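 further: cells exposed to compound for 16 h at 37 °C before readout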
# In short: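 Apoptosis readout: Caspase-Glo 3/7 signal in human HEK293 cells following 16-hour compound incubation. Responses scaled between DMSO baseline and 100 uM tamoxifen.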
# [8] = Cellular Toxicity (caspase-3) N2a (AID 665); details: N2a cells, luminescence, normalized: DMSO 0%, 10 µM staurosporine 100%; series mostly up to 92.2 µM;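 further: compound exposure lasted 16 h at 37 °C before readout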
# In short: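 Concentration-response qHTS: compound-induced caspase-3/7 luminescence in N2a cells (16 h, 37 °C), relative to DMSO and 10 uM staurosporine controls; AC50 obtained using the standard Hill equation.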
# [9] = Cellular Toxicity (caspase-3) NIH 3T3 (AID 666); details: NIH 3T3 caspase-3 activation, apoptosis/toxicity; series mostly up to 92.2 µM
# In short: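 Activity: caspase-3/7 induction, NIH 3T3 cells, 16 hr treatment at 37°C, luminescent Caspase-Glo detection; AC50 via Hill equation.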
# [10] = Cellular Toxicity (caspase-3) Renal Proximal Tubule (AID 667); details: renal proximal tubule cells, primary cells freshly taken from rat; Potency: caspase-3 activation; series mostly up to 91.7 µM;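 further: cells exposed to compound for 16 hours at 37 °C before detection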
# In short: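 Primary rat proximal tubule cells, 1000/well, 5 h plating at 37 °C, then compound 16 h at 37 °C. Caspase-Glo 3/7 reagent, 1 h RT, luminescence. Normalized to DMSO (basal) and 10 uM staurosporine (100%); Hill-fit AC50.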
# [11] = biological target: Cytochrome P450 3A4 (Homo sapiens) (UniProt P08684); test: qHTS Assay for Inhibitors and Substrates of Cytochrome P450 3A4 (AID 884); details: recombinant CYP3A4, Luciferin-PPXE luminescence; series mostly up to 57.1 µM; further: nearly all actives have a fitted effect of over 50% in size
# Chain of Cytochrome P450 3A4 (Homo sapiens) (P08684 whole entry, looked up): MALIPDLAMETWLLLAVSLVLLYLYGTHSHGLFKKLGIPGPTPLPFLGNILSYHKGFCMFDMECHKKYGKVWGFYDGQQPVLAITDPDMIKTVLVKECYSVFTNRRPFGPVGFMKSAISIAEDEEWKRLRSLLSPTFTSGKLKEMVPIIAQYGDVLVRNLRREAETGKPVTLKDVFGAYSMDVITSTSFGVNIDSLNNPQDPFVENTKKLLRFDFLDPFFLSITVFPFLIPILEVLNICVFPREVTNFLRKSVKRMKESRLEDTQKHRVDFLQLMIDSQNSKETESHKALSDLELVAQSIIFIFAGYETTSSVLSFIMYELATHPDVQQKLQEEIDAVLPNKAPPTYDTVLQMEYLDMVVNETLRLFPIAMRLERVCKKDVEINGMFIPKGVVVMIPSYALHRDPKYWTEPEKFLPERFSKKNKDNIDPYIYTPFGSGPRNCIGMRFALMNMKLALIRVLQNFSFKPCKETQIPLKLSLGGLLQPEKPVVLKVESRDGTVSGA
# In short: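 Luminescent readout of luciferin produced by CYP3A4 (20 nM) dealkylation of Luciferin-PPXE, 25 uM (its KM). NADPH-driven reaction ran 60 min at RT after 10 min compound preincubation; data scaled to 57 uM ketoconazole as 100% inhibition.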
# [12] = Confirmation and Secondary Assay for Modulators of Hemoglobin Beta Chain Splicing at IVS2 654 locus (AID 910); details: HeLa EGFP-654 splicing reporter, GFP fluorescence, 48 h; series mostly up to 46.1 µM;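 further: HeLa cells stably carrying EGFP split by mutant beta-globin IVS2-654 intron; per-well total GFP intensity by laser scanning cytometry after 2-day treatment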;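 further: potency means the concentration at half of the fitted maximal effect; potency of activators that raise GFP signal by restoring correct splicing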
# In short: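 Readout: per-well total peak green fluorescence (488 nm ex, 500–520 nm em) from objects 5–250 µm, reflecting correct splicing of an EGFP-654 reporter. Compounds were applied for 2 days at 37 °C to overnight-plated HeLa EGFP-654 cells; controls were DMSO and 500 nM IVS2-654 PNA.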
# [13] = biological target: Cytochrome P450 3A4 (Homo sapiens) (UniProt P08684); test: qHTS Assay for Activators of Cytochrome P450 3A4 (AID 885); details: recombinant CYP3A4, Luciferin-PPXE luminescence, 60 min; series mostly up to 57.1 µM; further: nearly all actives have a fitted effect of over 65% in size
# In short: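 Human CYP3A4 dealkylates Luciferin-PPXE to luciferin, which luciferase detection converts to light. Substrate was at its KM (25uM), buffer 200mM KPO4, reaction 60 min at RT.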
# [14] = biological target: Cytochrome P450 2D6 (Homo sapiens) (UniProt P10635); test: qHTS Assay for Inhibitors and Substrates of Cytochrome P450 2D6 (AID 891); details: recombinant CYP2D6, luciferin-ME EGE luminescence; series mostly up to 57.1 µM; further: potency means the concentration at half of the fitted maximal effect; nearly all actives have a fitted effect of over 60% in size
# Chain of Cytochrome P450 2D6 (Homo sapiens) (P10635 whole entry, looked up): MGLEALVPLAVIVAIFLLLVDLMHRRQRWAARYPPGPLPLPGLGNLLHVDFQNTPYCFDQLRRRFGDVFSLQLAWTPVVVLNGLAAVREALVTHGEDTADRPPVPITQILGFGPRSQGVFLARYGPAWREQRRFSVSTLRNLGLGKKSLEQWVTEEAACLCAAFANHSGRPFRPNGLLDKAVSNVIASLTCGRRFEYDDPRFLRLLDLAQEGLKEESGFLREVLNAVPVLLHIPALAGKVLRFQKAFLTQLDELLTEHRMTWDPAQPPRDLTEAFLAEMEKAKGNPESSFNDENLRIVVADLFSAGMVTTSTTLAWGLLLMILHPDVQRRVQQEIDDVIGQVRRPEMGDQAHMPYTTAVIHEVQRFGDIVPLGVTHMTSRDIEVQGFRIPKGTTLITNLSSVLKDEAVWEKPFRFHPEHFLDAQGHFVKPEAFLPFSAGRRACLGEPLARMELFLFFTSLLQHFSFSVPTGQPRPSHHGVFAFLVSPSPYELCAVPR
# In short: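 Luminescent read-out of luciferin formed by 5 nM human CYP2D6 demethylating 30 uM Luciferin-ME EGE (Km level) over 60 min at room temperature after NADPH regeneration addition. Data normalized to full inhibition by 1.43 uM quinidine.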
# [15] = biological target: Cytochrome P450 2C19 (Homo sapiens) (UniProt P33261); test: qHTS Assay for Inhibitors and Substrates of Cytochrome P450 2C19 (AID 899); details: recombinant CYP2C19, luciferin-H EGE luminescence; series mostly up to 57.1 µM; further: nearly all actives have a fitted effect of over 60% in size; further: potency means the concentration at half of the fitted maximal effect
# Chain of Cytochrome P450 2C19 (Homo sapiens) (P33261 whole entry, looked up): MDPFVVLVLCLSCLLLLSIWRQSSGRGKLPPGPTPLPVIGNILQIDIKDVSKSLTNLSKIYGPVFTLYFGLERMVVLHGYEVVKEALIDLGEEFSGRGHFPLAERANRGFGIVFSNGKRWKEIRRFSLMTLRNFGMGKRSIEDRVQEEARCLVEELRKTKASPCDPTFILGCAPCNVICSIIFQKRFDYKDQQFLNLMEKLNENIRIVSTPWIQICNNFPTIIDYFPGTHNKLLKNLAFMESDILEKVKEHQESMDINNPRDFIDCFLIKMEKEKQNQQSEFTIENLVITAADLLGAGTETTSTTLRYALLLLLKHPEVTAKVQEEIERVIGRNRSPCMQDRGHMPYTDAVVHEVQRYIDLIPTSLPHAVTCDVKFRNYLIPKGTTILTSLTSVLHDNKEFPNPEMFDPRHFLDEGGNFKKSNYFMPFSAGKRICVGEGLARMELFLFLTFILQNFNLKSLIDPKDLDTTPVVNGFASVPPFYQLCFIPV
# In short: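 Luminescence readout of luciferin formed from 10uM Luciferin-H EGE (KM level) by 5 nM CYP2C19 in 50mM KPO4. 60 min NADPH-driven reaction at 37C after 10 min compound preincubation; data scaled to 57uM ketoconazole inhibition.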
# [16] = qHTS Assay for Identification of Small Molecule Agonists for Hypoxia Response Element Signaling Pathway (AID 914; active means well fitted activation curve with a large enough effect in the signal ratio, with a control signal flat, not every such curve was filed as active; the % refers to the signal ratio); details: ME-180 (cervical carcinoma) HRE-bla reporter, beta-lactamase ratio, CoCl2, 17 h; hits give high values
# In short: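 In Opti-MEM containing 0.5% dialyzed FBS and 10 mM HEPES, ME-180 HRE-bla cells received a compound titration and EC50 CoCl2. They were incubated 17 hours, then CCF4-loaded 2.5 hours at room temperature before ratio reading.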
structure (smiles),measurement,setting,value
Cc1nnc(NS(=O)(=O)c2ccc(N)cc2)s1,Potency,[1],inactive
same,Potency,[2],inactive
same,Potency,[3],inactive
same,Potency,[4],inactive
same,Potency,[5],inactive
same,caspase-3 activation,[6],-0.129%
same,caspase-3 activation,[7],-0.508%
same,outcome,[8],inactive
same,Potency,[9],inactive
same,Potency,[10],inactive
same,outcome,[11],inactive
same,Potency,[12],inactive
NC(N)=NC(N)=NCCc1ccccc1,Potency,[1],inactive
same,Potency,[2],inactive
same,Potency,[3],inactive
same,Potency,[4],inactive
same,Potency,[5],inactive
same,caspase-3 activation,[6],0.291%
same,caspase-3 activation,[7],-0.745%
same,outcome,[8],inactive
same,Potency,[9],inactive
same,Potency,[10],inactive
COC(=O)Nc1nc2ccc(S(=O)c3ccccc3)cc2[nH]1 (configuration not stated),Potency,[12],inactive
COc1ccccc1OCC(O)COC(N)=O (configuration not stated),outcome,[11],inactive
same,Potency,[12],inactive
NC(=O)N1c2ccccc2CC(=O)c2ccccc21,Potency,[12],inactive
COc1cc([C@@H]2c3cc4c(cc3[C@H](O)[C@H]3COC(=O)[C@H]23)OCO4)cc(OC)c1OC,outcome,[13],inactive
COc1cc(NS(=O)(=O)c2ccc(N)cc2)nc(OC)n1,Potency,[12],inactive
CN(CCOc1ccc(CC2SC(=O)NC2=O)cc1)c1ccccn1 (configuration not stated),Potency,[12],inactive
CCCCOc1ccc(CC(=O)NO)cc1,outcome,[11],inactive
same,Potency,[12],inactive
OC(Cn1cncn1)(Cn1cncn1)c1ccc(F)cc1F,Potency,[12],inactive
CCn1cc(C(=O)O)c(=O)c2cc(F)c(N3CCNCC3)cc21,Potency,[12],inactive
CN(Cc1cc(Br)cc(Br)c1N)C1CCCCC1,Potency,[12],inactive
O=S(=O)(O)CCS,outcome,[11],inactive
same,Potency,[12],inactive
Cc1cccc(Nc2ccncc2S(=O)(=O)NC(=O)NC(C)C)c1,outcome,[13],inactive
same,Potency,[12],inactive
CC1=CC(=O)c2ccccc2C1=O,outcome,[13],inactive
same,Potency,[14],7.94 µM (active)
same,Potency,[15],2.51 µM (active)
same,Potency,[12],inactive
COc1cnc(NS(=O)(=O)c2ccc(N)cc2)nc1,outcome,[11],inactive
same,Potency,[12],inactive
same,activation,[16],5.32%
COc1c(N2CCNC(C)C2)c(F)cc2c(=O)c(C(=O)O)cn(C3CC3)c12 (configuration not stated),outcome,[11],inactive
same,Potency,[12],inactive
CCCCCCNC(=O)n1cc(F)c(=O)[nH]c1=O,Potency,[12],inactive
NS(=O)(=O)c1cc2c(cc1Cl)NC(C(Cl)Cl)NS2(=O)=O (configuration not stated),outcome,[11],inactive
same,Potency,[12],inactive
C1CCC(C(CC2CCCCN2)C2CCCCC2)CC1 (configuration not stated),outcome,[13],inactive
same,Potency,[12],inactive
O=C(O)c1cccnc1,outcome,[11],inactive
same,Potency,[12],inactive
CCCOc1ccc(C(=O)OCCN(CC)CC)cc1N,Potency,[15],inactive
CNNCc1ccc(C(=O)NC(C)C)cc1,activation,[16],9.99%
NCCCC(O)(P(=O)(O)O)P(=O)(O)O,Potency,[12],inactive
CCCCS(=N)(=O)CCC(N)C(=O)O (configuration not stated),outcome,[13],inactive
same,Potency,[12],inactive
CCCc1cc(C(N)=S)ccn1,Potency,[12],inactive
Cn1c(=O)c2c(ncn2CC(O)CO)n(C)c1=O (configuration not stated),outcome,[11],inactive
same,Potency,[12],inactive
Oc1c(Cl)cc(Cl)c2cccnc12,Potency,[12],inactive
Nc1nc(=S)c2[nH]cnc2[nH]1,outcome,[11],inactive
same,Potency,[12],31.6 µM (active)
CC(C)(Sc1cc(C(C)(C)C)c(O)c(C(C)(C)C)c1)Sc1cc(C(C)(C)C)c(O)c(C(C)(C)C)c1,Potency,[12],inactive
CC(=O)CC(c1ccccc1)c1c(O)c2ccccc2oc1=O (configuration not stated),outcome,[11],inactive
same,Potency,[12],inactive
Cc1cccc(N(C)C(=S)Oc2ccc3ccccc3c2)c1,outcome,[13],inactive
same,Potency,[12],inactive
COc1ccc2c(c1)c(CC(=O)OCC(=O)O)c(C)n2C(=O)c1ccc(Cl)cc1,outcome,[11],inactive
same,Potency,[12],inactive
COC(=O)Nc1nc2ccc(Sc3ccccc3)cc2[nH]1,outcome,[11],inactive
same,Potency,[12],inactive
CN1CCCC(n2nc(Cc3ccc(Cl)cc3)c3ccccc3c2=O)CC1 (configuration not stated),Potency,[12],inactive
CN(C)CCc1c[nH]c2ccc(CS(=O)(=O)N3CCCC3)cc12,outcome,[11],inactive
same,Potency,[12],inactive

# Source: PubChem BioAssay (NCATS)
